APE1 inh – inhibitors of human APE1 endonuclease; AID 2517; recombinant APE1, TAMRA/BHQ-2 abasic DNA cleavage fluorescence; P27695; actives 0.35% (n = 350,000); Potency, µM (highest dose often 65.8 µM), for inactives: at the highest dose activity change, negative = inhibition, usual class: inhibitors;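 also: potency is read from the fitted curve at half-maximal effect; plate controls were vehicle for no effect and reference inhibitor for full effect; nearly all actives have a fitted effect of over 55% in size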
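APE1 at 0.75 nM preincubated 15 min at room temperature with compound. Reaction then started with 50 nM double-stranded THF-abasic substrate labelled with TAMRA/BHQ-2, and 525/598 nm fluorescence read kinetically. Activity taken as third-minus-first read difference, normalized to DMSO and NSC13755 controls.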
FEN1 inh – inhibitors of human flap endonuclease 1 | P39748 | Recombinant FEN1 flap cleavage, fluorescence, 15 min | Potency, µM (series often up to 114 µM), for inactives: at the highest dose activity change, negative = inhibition, hits mostly inhibitors | actives 0.35% (n = 390,000) | AID 588795; also: potency is read from the fitted curve at half-maximal effect; % is scaled to controls: 0 for no effect and ±100 for the full control effect; nearly all actives have a fitted effect of over 65% in size
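Enzyme 10 nM, 15 min RT preincubation with compound; start with substrate 50 nM final; reads at 0 and 15 min; qHTS titration, four-parameter Hill fit.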
BLM helicase inh-1 – inhibitors of human Bloom syndrome helicase BLM | P54132 | recombinant BLM DNA unwinding, fluorescence dequenching | Potency, µM (titrated, usually from 56.1 µM), without a hit: at the highest dose activity change, negative = inhibition, most hits filed as inhibitors | actives 0.2% (n = 350,000);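 also: potency is read from the fitted curve at half-maximal effect; plate controls were vehicle for no effect and no enzyme for full effect; nearly all actives have a fitted effect of over 35% in size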
RECQ1 helicase – blocks DNA unwinding by human RECQ1; AID 2549; actives 0.54% (n = 240,000); RECQ1 DNA unwinding, red fluorescence kinetic read; Potency, µM (top dose mostly 57.3 µM), for the others: at the top dose activity, negative = inhibition, most hits filed as inhibitors;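 also: potency is read from the fitted curve at half-maximal effect; plate controls were vehicle for no effect and no enzyme for full effect; nearly all actives have a fitted effect of over 30% in size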
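50 nM RECQ1T1 preincubated 15 min with compound in Tris pH 8.0 buffer with MgCl2, DTT, Tween-20 and 2.5 ug/ml poly(dI-dC); started with 200 nM TAMRA/BHQ-2 forked duplex and 2 mM ATP. Unwinding read as fluorescence (525/598 nm), two reads 2 h apart.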
PI5P4Ka inh – PI5P4K alpha (human) kinase inhibition. P48426. PI5P4Kalpha enzyme, ADP-Glo luminescence, 60 min; active compounds read low. max response, %. actives 1.2% (n = 330,000); active = max response of -50% or lower; inconclusive = between -30% and -50%; inactive = -30% or higher; also: value at the top dose of about 77 µM; % is scaled to controls: 0 for no effect and ±100 for the full control effect
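PI5P4Kalpha ADP-Glo assay; 5 microM ATP final; 60 min RT reaction; HEPES pH 7.4/EGTA/CHAPS, 5% DMSO; controls lacking substrate or enzyme; luminescent end-point.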
WRN helicase inh-1 – blocks human WRN helicase; Q14191; WRN helicase unwinding, fluorescent forked duplex, kinetic; Potency, µM (top dose mostly 114 µM), for inactives: at the top dose activity change, negative = inhibition, most hits filed as inhibitors; actives 0.46% (n = 360,000); also: potency is read from the fitted curve at half-maximal effect; % is scaled to controls: 0 for no effect and ±100 for the full control effect; nearly all actives have a fitted effect of over 55% in size
Target sequence (Q14191 whole entry, looked up): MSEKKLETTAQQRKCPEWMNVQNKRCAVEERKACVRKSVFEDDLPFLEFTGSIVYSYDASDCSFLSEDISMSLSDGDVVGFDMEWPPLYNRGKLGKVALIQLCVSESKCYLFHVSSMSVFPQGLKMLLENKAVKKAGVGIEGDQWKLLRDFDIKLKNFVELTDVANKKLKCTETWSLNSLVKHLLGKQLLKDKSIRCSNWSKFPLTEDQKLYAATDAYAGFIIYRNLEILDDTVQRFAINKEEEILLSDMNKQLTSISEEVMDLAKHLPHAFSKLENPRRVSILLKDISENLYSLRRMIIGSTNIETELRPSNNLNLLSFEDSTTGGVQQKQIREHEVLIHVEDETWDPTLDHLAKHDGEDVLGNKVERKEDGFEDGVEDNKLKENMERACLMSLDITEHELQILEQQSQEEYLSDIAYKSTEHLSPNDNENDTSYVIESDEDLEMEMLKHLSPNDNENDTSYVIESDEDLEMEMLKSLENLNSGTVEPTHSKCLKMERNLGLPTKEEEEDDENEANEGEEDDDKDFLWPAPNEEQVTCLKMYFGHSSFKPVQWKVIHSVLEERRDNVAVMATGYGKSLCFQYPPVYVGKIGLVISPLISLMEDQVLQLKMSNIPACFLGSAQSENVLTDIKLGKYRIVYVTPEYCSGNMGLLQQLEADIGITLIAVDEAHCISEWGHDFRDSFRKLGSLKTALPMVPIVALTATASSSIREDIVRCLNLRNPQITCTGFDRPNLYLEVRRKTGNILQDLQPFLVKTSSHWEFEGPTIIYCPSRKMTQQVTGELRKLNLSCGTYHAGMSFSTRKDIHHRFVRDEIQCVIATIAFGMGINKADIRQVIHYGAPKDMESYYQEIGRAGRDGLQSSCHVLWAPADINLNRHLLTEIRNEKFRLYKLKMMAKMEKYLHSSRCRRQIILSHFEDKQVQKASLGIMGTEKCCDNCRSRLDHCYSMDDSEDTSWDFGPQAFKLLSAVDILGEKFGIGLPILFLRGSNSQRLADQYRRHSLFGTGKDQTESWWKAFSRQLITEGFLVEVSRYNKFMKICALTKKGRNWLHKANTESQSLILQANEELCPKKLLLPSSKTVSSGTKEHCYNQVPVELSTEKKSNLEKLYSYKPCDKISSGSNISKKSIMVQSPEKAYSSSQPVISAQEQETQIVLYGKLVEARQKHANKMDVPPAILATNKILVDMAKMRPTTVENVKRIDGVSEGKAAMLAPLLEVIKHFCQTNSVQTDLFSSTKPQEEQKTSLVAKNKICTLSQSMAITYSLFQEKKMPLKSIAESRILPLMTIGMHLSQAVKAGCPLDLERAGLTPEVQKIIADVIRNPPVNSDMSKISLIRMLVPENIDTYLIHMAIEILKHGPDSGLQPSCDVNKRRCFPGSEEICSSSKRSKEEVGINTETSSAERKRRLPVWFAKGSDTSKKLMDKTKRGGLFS
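Fluorescence dequenching readout, ex 525 nm/em 598 nm, kinetic mode: forked duplex DNA (100 nM final) with adjacent fluorophore and quencher unwound by WRN (20 nM final) with 2 mM ATP. Compound preincubation 15 min, room temperature.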
WRN helicase inh-2 – confirmation of human WRN helicase inhibitors | shares compounds with WRN helicase inh-1 | WRN helicase DNA unwinding, fluorescence kinetic | Potency, µM (doses to about 57.1 µM), for inactives: at the top dose activity, negative = inhibition, actives largely listed as inhibitors | actives 63% (n = 610); also: potency is read from the fitted curve at half-maximal effect; nearly all actives have a fitted effect of over 65% in size
TO DNA binding – counter-screen for WRN helicase inhibitors: DNA binding; shares compounds with WRN helicase inh-1; thiazole orange DNA binding displacement, fluorescence; Potency, µM (titrated, usually from 57.1 µM), inactives show top-dose activity change, negative = inhibition, hits mostly inhibitors; actives 10% (n = 610);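 also: drop in dye fluorescence marks compound binding to DNA; potency is read from the fitted curve at half-maximal effect; % is scaled to controls: 0 for no effect and ±100 for the full control effect; nearly all actives have a fitted effect of over 60% in size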
BLM helicase inh-2 – blocks human BLM helicase in WRN counterscreen | AID 720503 | actives 60% (n = 610) | Recombinant BLM helicase DNA unwinding, red fluorescence | shares compounds with WRN helicase inh-1 | Potency, µM (highest dose often 57.1 µM), for inactives: at the highest dose activity change, negative = inhibition, hits mostly inhibitors; also: potency is read from the fitted curve at half-maximal effect; nearly all actives have a fitted effect of over 60% in size
An asterisk follows results filed as active; i = inactive; ? = inconclusive; . = no result shown; [ ] = another dose, or the depositor's remark. Most compounds without a hit are left out; they make up all but 1.5% or so of the library. Unless noted, calls follow the shape of the dose curve; as a rule, active = well fitted curve in the direction sought with a large enough effect; inconclusive = small, poorly fitted or top-dose-only effect, or another doubt; inactive = no such curve, though single readings can be large; an effect the other way counts as inactive or inconclusive.

SMILES	APE1 inh	FEN1 inh	BLM helicase inh-1	RECQ1 helicase	PI5P4Ka inh	WRN helicase inh-1	WRN helicase inh-2	TO DNA binding	BLM helicase inh-2
O=C[C@H](O)[C@@H](O)[C@@H](O)[C@H](O)CO	1%	.	.	.	.	.	.	.	.
COc1ccc(CN(C#N)c2nc(SC)nc(N(C)C)n2)cc1	-6%	?	-5%	-7%	14	100µM*	-7%	-9%	-9%
CCOc1cccc(=O)c2c(C)n(Cc3ccccc3)c(C)c12	-6%	18%	-7%	i	-16	2%	.	.	.
C1=C/C(=C2/C=Cc3ccccc32)c2ccccc2N1	.	-10%	.	.	.	.	.	.	.
O=C(O)/C=C/C(=O)c1ccc2c(c1)CCc1ccccc1-2	-7%	?	.	.	?	1.5µM*	?	-10%	19µM*
CC1=C(C(=O)OCc2ccccc2)C(c2cccc(Cl)c2Cl)NC(=O)N1CCCCCC(=O)O (configuration not stated)	39%	16%	-1%	.	-3	-6%	.	.	.
O=C1C(=Cc2cn(-c3ccccc3)nc2-c2ccc(OCc3ccccc3)cc2)SC(=S)N1CCS(=O)(=O)O	.	.	.	.	-65*	25µM*	11µM*	-29%	6.8µM*
CCCCCCCCC1OC1CCCCCCCC(=O)O (configuration not stated)	-2%	.	-1%	6%	.	.	.	.	.
CCOc1c(Cl)cc(Cl)cc1CNCCSc1nnnn1C	.	0%	-5%	.	.	.	.	.	.
O=C(N/N=C/c1cccc2ccccc12)c1ccncc1	-1%	0%	-11%	.	-9	11%	.	.	.
O=C(C[C@@H]1C/C=C\C[C@@H](Cc2ccc(F)cc2)C(=O)OC[C@@H](Cc2c[nH]c3ccccc23)NC1=O)NCCO	-16%	-20%	.	.	7	4%	.	.	.
CN(C)c1ncc(C2=C(Cl)C(=O)C(N3CCCC3)=C(Cl)C2=O)s1	.	50µM*	.	.	.	9.5µM*	?	?	7.6µM*
N#CC1C(=O)c2ccccc2C1c1ccccc1 (configuration not stated)	.	1%	.	.	-18	13µM*	-14%	2%	-15%
CNc1oc(-c2cccc(Br)c2)nc1C#N	25%	.	.	.	.	.	.	.	.
O=C(O)c1cccc(-c2nc(-c3ccccc3C(F)(F)F)no2)c1	7%	.	.	.	.	.	.	.	.
Clc1ccccc1-c1nccc(NCc2cccs2)n1	-9%	.	-6%	-9%	.	.	.	.	.
CC(=O)NC1C(=O)N(CCN2CCOCC2)c2ccc(Cl)cc21 (configuration not stated)	?	?	-11%	.	1	22µM*	-10%	-12%	-30%
CCc1ccc(-n2c(=O)c3c4c(sc3n(CC(=O)NC(C)CC)c2=O)CCCC4)cc1 (configuration not stated)	.	-9%	-5%	.	.	.	.	.	.
Cc1ccc(S(=O)(=O)Nc2ccc(N3CCOCC3)nc2)cc1	0%	-12%	-19%	i	7	6%[57.1 µM]	.	.	.
O=S(=O)(NCc1csc(-c2ccccc2)n1)c1ccccc1	.	-17%	1%	.	.	.	.	.	.
COc1cccc(/C=C2/CCC(CN(C)C)C2=O)c1 (configuration not stated)	.	1%	.	.	-15	13µM*	-26%	-14%	?
O=C(O)c1ccc([N+](=O)[O-])c2c1C(=O)c1ccccc1C2=O	.	-10%	.	.	0	-14%	.	.	.
Cc1nc2ccc(C(=O)O)cc2c2c1CC(C)S2 (configuration not stated)	?	?	5%	i	-7	32µM*	19µM*	-18%	?
CCCC(=O)NC1=C(Cl)C(=O)c2ccccc2C1=O	.	-33%	.	.	-58*	25µM*	-17%	4.8µM*	24µM*
CCCCc1nn2c(=O)cc(COC(=O)c3ccc(NC(=O)C4CCCCC4)cc3)nc2s1	.	2%	-4%	.	.	.	.	.	.
SMILES	APE1 inh	FEN1 inh	BLM helicase inh-1	RECQ1 helicase	PI5P4Ka inh	WRN helicase inh-1	WRN helicase inh-2	TO DNA binding	BLM helicase inh-2
O=C1Nc2ccccc2/C1=N\N=C\c1ccc(O)c(O)c1	?	13µM*	?	-17%	-56*	32µM*	6.8µM*	?	6.8µM*
CCCCNC(=O)c1onc(CSc2ccccc2)c1C(=O)O	-13%	16%	-6%	-12%	?	-4%	.	.	.
N=C1/C(=C\c2ccc(Br)o2)C(=O)N=C2SC(CC(=O)N3CCOCC3)=NN12	-17%	?	-8%	.	?	35µM*	?	-10%	?
NS(=O)(=O)c1cccc(C(=O)NC2CCSc3ccccc32)c1 (configuration not stated)	48%	0%	-4%	.	-3	-10%	.	.	.
O=C(Cc1cccc2c(=O)cc(-c3ccccc3)oc12)OCCN1CCOCC1	.	.	.	.	2	-9%	.	.	.
O=c1c(Br)ccc(Br)cc1Br	.	?	.	.	-6	10µM*	24µM*	-20%	22µM*
Cc1cc(C)c(S(=O)(=O)/N=C2\C=C(Nc3ccc(C(=O)O)cc3)C(=O)c3ccccc32)c(C)c1	-22%	?	?	.	-79*	89µM*	22µM*	?	15µM*
O=C(CSc1nnc(-c2cnccn2)n1Cc1ccco1)c1ccc(Cl)cc1	-5%	9%	-8%	i	.	?	-13%	-17%	-23%
CC1CC(C)CN(S(=O)(=O)c2ccc3c(c2)CCN3C(=O)CCC(=O)O)C1 (configuration not stated)	-7%	19%	2%	.	1	5%	.	.	.
COc1cc(/C=N/Nc2nc(Nc3ccccc3)nc(-n3nc(C)cc3C)n2)cc(OC)c1OC	18%	-9%	-3%	-10%	-8	?	6.8µM*	78%	2.7µM*
C#C[C@]1(O)CC[C@H]2[C@H]3CCC4=Cc5oncc5C[C@]4(C)[C@@H]3CC[C@]21C	-11%	.	-2%	-6%	.	.	.	.	.
COc1ccc(Cl)cc1NC(=O)c1c(NCc2sccc2C)sc2c1CCCC2	.	79µM*	0%	.	.	.	-20%	?	?
O=C(Nc1nncs1)c1cc(-c2ccco2)nc2ccccc12	-30%	-17%	.	.	?	32µM*	?	-9%	?

Bioassay records as filed in PubChem.
